High-throughput results deposited in PubChem by National Center for Advancing Translational Sciences (NCATS).
Shiga toxin inh = blocks Shiga toxin action in Vero cells. actives 9.2% (n = 290,000). inhibition, % at 38.7 µM. AID 2315. Vero cells, Shiga toxin protein synthesis inhibition reporter; in the data active = inhibition mostly above about 28%, no sharp cut-off; inactive = mostly below about 43%; also: 0% is about no effect
Cycloheximide cs = counter-screen for Shiga toxin inhibitors: cycloheximide protein synthesis inhibition; cell reporter, cycloheximide protein synthesis inhibition counterscreen; max response, %; actives 12% (n = 300,000); AID 2314; in the data active = max response mostly above about 13%, no sharp cut-off; inactive = mostly below about 14%; also: read at 38.3 µM for the half of the compounds with a filed dose; 0% is about no effect
Sm TGR inh = inhibitors of Schistosoma mansoni thioredoxin glutathione reductase | Q962Y6 | purified TGR, DTNB reduction, TNB absorbance 405 nm | Potency, µM (doses to about 114 µM), without a hit: at the highest dose activity change, negative = inhibition, actives largely listed as inhibitors | actives 3% (n = 360,000); also: potency is read from the fitted curve at half-maximal effect; % is scaled to controls: 0 for no effect and ±100 for the full control effect; nearly all actives have a fitted effect of over 60% in size
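First, TGR (20 nM dispensed) and NADPH were mixed with compound. Second, a 15 min room-temperature incubation followed. Third, further NADPH and then DTNB were added to start the reaction. Finally, TNB absorbance was monitored kinetically.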
LmPK inh = LmPK (Leishmania mexicana) enzyme inhibition; Q27686; purified LmPK, Kinase-Glo ATP luminescence, 1 h; Potency, µM (doses to about 57.5 µM), for inactives: at the highest dose activity change, negative = inhibition, actives largely listed as inhibitors; actives 0.37% (n = 290,000); also: potency is read from the fitted curve at half-maximal effect; % is scaled to controls: 0 for no effect and ±100 for the full control effect
Target sequence (Q27686 whole entry, looked up): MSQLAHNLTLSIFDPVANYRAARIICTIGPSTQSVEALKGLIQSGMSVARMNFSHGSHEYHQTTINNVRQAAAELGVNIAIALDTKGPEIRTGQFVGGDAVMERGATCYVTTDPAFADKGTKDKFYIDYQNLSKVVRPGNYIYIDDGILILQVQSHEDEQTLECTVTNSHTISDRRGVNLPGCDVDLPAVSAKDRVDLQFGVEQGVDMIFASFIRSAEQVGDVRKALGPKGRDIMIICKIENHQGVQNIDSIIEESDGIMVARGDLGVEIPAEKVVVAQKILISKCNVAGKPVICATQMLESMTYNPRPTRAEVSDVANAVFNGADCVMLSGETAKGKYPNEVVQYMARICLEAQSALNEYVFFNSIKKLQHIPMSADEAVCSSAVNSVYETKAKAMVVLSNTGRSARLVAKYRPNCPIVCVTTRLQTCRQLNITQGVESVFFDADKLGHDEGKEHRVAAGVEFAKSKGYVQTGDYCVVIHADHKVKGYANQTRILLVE
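0.1 nM LmPK, 0.5 mM PEP, 0.1 mM ADP; 50 mM imidazole pH 7.2, 7 mM MgCl2, 50 mM KCl; 1 h RT. Kinase-Glo luminescence readout, normalized to no-enzyme (full inhibition) and uninhibited wells.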
Tb PYK inh = inhibitors of Trypanosoma brucei pyruvate kinase. Q57TT1. TbPYK enzyme, Kinase-Glo Plus ATP luminescence, 45 min. Potency, µM (top dose mostly 76.8 µM), without a hit: at the highest dose activity, negative = inhibition, usual class: inhibitors. actives 0.12% (n = 410,000). AID 624173; also: potency is read from the fitted curve at half-maximal effect; % is scaled to controls: 0 for no effect and ±100 for the full control effect; nearly all actives have a fitted effect of over 50% in size
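Activity of T. brucei pyruvate kinase was followed by Kinase-Glo Plus luminescence after the enzyme reacted 45 min at room temperature with 130 uM ADP (final) and substrate. Test compounds were added before ADP at multiple concentrations.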
FBPA Giardia inh = inhibitors of Giardia lamblia fructose-1,6-bisphosphate aldolase. A8B2U2. AID 2451. purified Giardia FBPA. actives 0.71% (n = 290,000). Potency, µM (titrated, usually from 59.6 µM), without a hit: top-dose activity, negative = inhibition, most hits filed as inhibitors; also: potency is read from the fitted curve at half-maximal effect; % is scaled to controls: 0 for no effect and ±100 for the full control effect; nearly all actives have a fitted effect of over 55% in size
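Giardia FBPA (40 nM reagent) was preincubated 10 min at RT with compound (up to 57.5 uM final), then substrate plus GAPDH/TPI/NAD/arsenate coupling system with diaphorase/resazurin was added; resorufin fluorescence (525/598 nm) was read after 20 min.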
* hit, by the source's call; ? = inconclusive; nt = no result given; [ ] = remark or other dose. The entries come from a sample that favours hits as a whole. Unless noted, calls follow the shape of the dose curve; as a rule, active = well fitted curve in the direction sought with a large enough effect; inconclusive = small, poorly fitted or top-dose-only effect, or another doubt; inactive = no such curve, though single readings can be large; an effect the other way counts as inactive or inconclusive.

SMILES | Shiga toxin inh | Cycloheximide cs | Sm TGR inh | LmPK inh | Tb PYK inh | FBPA Giardia inh
O=C(CS(=O)(=O)c1ccccc1)N1CCc2ccccc21 | 74* | 40* | -2% | -29% | 3% | -3%
CCOc1ccc(/C(O)=C2/C(=O)C(=O)N(c3nc(C)c(C)s3)C2c2ccco2)cc1 (stereo not drawn) | 123* | 18* | ? | 0% | 1% | 15%
CC1=NN(C(=S)Nc2ccccc2)C(c2ccccc2)C1 (stereo not drawn) | 41 | 6 | -2% | -9% | -14% | -13%
O=C(CCS(=O)(=O)c1ccccc1)NC1CCCCC1 | 90* | 59* | -2% | -8% | 0% | nt
NC(=S)N/N=C/c1ccccc1[N+](=O)[O-] | 8 | 1 | 9% | 4% | -7% | ?
Cc1cc(C(=O)OCC(=O)c2ccc(Br)s2)c(C)o1 | 36 | 33* | ? | -8% | nt | -5%
Cc1ccccc1Nc1c(-c2cccc(Cl)c2)nc2ncccn12 | nt | nt | 7% | nt | 1% | nt
Cc1ccc(OCc2cc(C(=O)N3CCC(Oc4cccnc4)CC3)no2)cc1C | 25 | 20 | -9% | 0% | 2% | 9%
CCOC(=O)CSc1nc(N)c2c3c(sc2n1)CCCC3 | 51 | 25* | -34% | 1% | -2% | -14%
CCOC(=O)N1CCN(CC(=O)c2ccc(O)c(C)c2O)CC1 | 33 | 31* | -9% | -2% | 5% | 1%
O=C1C(C=NCCCN2CCOCC2)=C(O)c2ccccc21 | 59* | 27* | -14% | 0% | -7% | -1%
Cc1nc(-c2noc(-c3cccc(Cl)c3)n2)c(C(F)(F)F)o1 | 18 | 5 | 12% | -10% | -7% | 0%
O=C1OC(C2=CCCCC2)=NC12CC2 | nt | nt | nt | nt | nt | 0%[12.9 µM]
Cc1ccc2oc(-c3ccccc3)nc2c1 | 70* | 45* | 5% | 16µM* | -7% | -8%
O=S(=O)(NCC(c1ccco1)S(=O)(=O)c1cccs1)c1ccc(F)c(C(F)(F)F)c1 (stereo not drawn) | nt | nt | 0.1µM* | nt | -5% | nt
CCOC(=O)Cc1csc(NC(=O)COc2ccc(OC)cc2)n1 | 21 | -3 | 0% | 3% | 2% | 3%
Cc1cccc(C(=O)Nc2sc3c(c2C(=O)N2CCCCC2)CCC(C)C3)c1 (stereo not drawn) | nt | nt | -8% | nt | -1% | nt
CC(=O)NC(Cc1c[nH]c2ccccc12)C(=O)OCC(=O)N1CCN(S(=O)(=O)c2ccc(Cl)cc2)CC1 (stereo not drawn) | nt | nt | nt | nt | -21% | nt
NC(=O)C1CCN(c2oc(-c3ccccc3)nc2S(=O)(=O)c2ccc(Br)cc2)CC1 | -8 | 10 | ? | 1% | -16% | nt
Cc1ccc(C)c2sc(N3CCN(C(=O)c4ccco4)CC3)nc12 | nt | nt | 56µM* | nt | -1% | nt
O=C(Nc1cccc2ccccc12)c1ccc([N+](=O)[O-])o1 | 31* | 31* | ? | 1% | 0% | -4%
CC(C)(C)S(=O)N1Cc2cc(C(=O)Nc3ccc(-c4ccccc4)cc3)nc(-c3cccc(-c4cc5ccccc5o4)c3)c2[C@@H]1CCO (stereo partly drawn) | nt | nt | nt | nt | -1% | nt
COC(=O)c1ccc(C2C(C(=O)c3cc4ccccc4o3)=C(O)C(=O)N2CCCN(C)C)cc1 (stereo not drawn) | 4 | -3 | 11µM* | 6% | -7% | 18%
COc1ccccc1N1CCN(S(=O)(=O)CCNC(=O)COc2ccc(C(C)C)cc2)CC1 | nt | nt | 2% | nt | 1% | nt
O=C(Nc1ccccc1)Nc1cccc2ccccc12 | 27 | 19* | 5% | 4% | -2% | 0%
SMILES | Shiga toxin inh | Cycloheximide cs | Sm TGR inh | LmPK inh | Tb PYK inh | FBPA Giardia inh
CN(C(=O)COC(=O)c1ccc(S(=O)(=O)N2CCOCC2)cc1)c1ccccc1 | nt | nt | nt | nt | -1% | nt
Cc1ccccc1-c1nc2c3c(-c4ccccc4)c(-c4ccccc4)oc3ncn2n1 | nt | nt | 5% | nt | 3% | nt
O=C(NCc1c(O)ccc2ccccc12)c1ccccc1 | 11 | 2 | -4% | -3% | -2% | 2%
CCn1c(SCC(=O)Nc2sccc2C(N)=O)nnc1C1CC1 | nt | nt | -2% | nt | -4% | nt
CCc1ccc(C(=O)NCc2cccs2)s1 | 89* | 37* | 0% | 4% | -1% | -5%
C/C(CC(=O)Nc1ccccn1)=N\NC(=O)c1ccc2ccccc2c1 | 28 | 15* | 3% | -3% | 2% | 0%
Cc1cccc(CNC(=O)c2ccc(N3Cc4ccccc4Oc4ncccc43)s2)c1 | nt | nt | 0% | nt | 0% | nt
